Screens: PubChem, National Center for Advancing Translational Sciences (NCATS)
Pol iota inh: qHTS for Inhibitors of Polymerase Iota; DNA polymerase iota (Homo sapiens), Q9UNA4; Pol iota fluorescent replication assay, 10 min; Potency, µM (top dose mostly 115 µM), inactives show at the highest dose activity, negative = inhibition, actives largely listed as inhibitors; actives 1% (n = 390,000); further: potency means the concentration at half of the fitted maximal effect
Target sequence (Q9UNA4 whole entry, looked up): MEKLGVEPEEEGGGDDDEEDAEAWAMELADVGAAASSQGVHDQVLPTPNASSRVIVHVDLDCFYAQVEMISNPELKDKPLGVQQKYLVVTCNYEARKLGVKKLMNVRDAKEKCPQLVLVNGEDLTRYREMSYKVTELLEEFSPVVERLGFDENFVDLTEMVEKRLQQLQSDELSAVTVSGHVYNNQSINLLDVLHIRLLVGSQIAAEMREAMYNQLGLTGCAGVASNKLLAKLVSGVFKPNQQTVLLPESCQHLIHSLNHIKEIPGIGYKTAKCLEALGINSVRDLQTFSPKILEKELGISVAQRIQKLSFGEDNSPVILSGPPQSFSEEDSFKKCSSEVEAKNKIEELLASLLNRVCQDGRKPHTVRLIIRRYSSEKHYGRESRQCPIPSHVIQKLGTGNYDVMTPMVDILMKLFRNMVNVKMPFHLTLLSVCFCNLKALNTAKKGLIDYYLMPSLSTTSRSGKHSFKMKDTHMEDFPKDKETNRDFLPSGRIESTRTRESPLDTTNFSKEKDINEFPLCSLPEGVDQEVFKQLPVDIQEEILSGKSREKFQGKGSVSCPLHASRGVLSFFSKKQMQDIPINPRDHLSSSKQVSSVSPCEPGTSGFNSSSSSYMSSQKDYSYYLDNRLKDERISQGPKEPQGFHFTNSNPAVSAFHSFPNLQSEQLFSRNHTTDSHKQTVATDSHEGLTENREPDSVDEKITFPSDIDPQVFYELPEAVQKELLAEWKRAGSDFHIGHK
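Pol iota at 10 nM preincubated 15 min with compounds at room temperature; reaction started with fluorescent substrate, 50 nM final. Fluorescence read kinetically at 0 and 10 min; buffer-only wells as negative control.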
POLK inh: qHTS for Inhibitors of Polymerase Kappa. actives 0.53% (n = 400,000). AID 588579, 2011. Potency, µM (top dose mostly 107 µM), for inactives: at the top dose activity, negative = inhibition, hits mostly inhibitors. purified Pol kappa, fluorescent DNA synthesis assay, 10 min; further: potency means the concentration at half of the fitted maximal effect; on the % scale 0 is the no-effect control and ±100 the full control effect
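Kinetic fluorescence readout at 0 and 10 min followed reaction start with substrate at 50 nM final. Beforehand, enzyme (10 nM Pol kappa) stood 15 min with compound at room temperature; buffer-only wells were negative controls.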
PI5P4K alpha inh: qHTS for Inhibitors of phosphatidylinositol 5-phosphate 4-kinase (PI5P4K). PI5P4Kalpha enzyme, ADP-Glo luminescence, 60 min; hits give low values. max response, %. actives 1.2% (n = 330,000); active means max response of -50% or lower; inconclusive means between -30% and -50%; inactive means -30% or higher; further: value at the top dose of about 77 µM; on the % scale 0 is the no-effect control and ±100 the full control effect
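Compounds were pin-transferred onto PI5P4Kalpha and substrate in HEPES pH 7.4 buffer with EGTA, CHAPS and 5% DMSO. ATP (5 microM final) started the reaction, which ran 60 minutes at room temperature before ADP-Glo detection.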
ALOX12 inh: Primary qHTS assay for inhibitors of human arachidonate 12S-lipoxygenase (ALOX12): Round 2. purified 12hLO, xylenol orange hydroperoxide absorbance. Potency, µM (doses to about 108 µM), without a hit: at the highest dose activity change, negative = inhibition, usual class: inhibitors. actives 1.1% (n = 580,000); further: potency means the concentration at half of the fitted maximal effect; on the % scale 0 is the no-effect control and ±100 the full control effect
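Hydroperoxide product was detected by ferrous iron/xylenol orange as the 573 to 405 nm absorbance ratio. Arachidonic acid at 40 uM (final) was turned over for 30 min at room temperature by 150 nM human 12hLO, pH 7.0 Hepes buffer, after 15 min compound preincubation.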
Pol eta inh: qHTS for Inhibitors of Polymerase Eta. DNA polymerase eta (Homo sapiens), Q9Y253. recombinant Pol eta, fluorescent DNA replication assay. Potency, µM (titrated, usually from 114 µM), without a hit: at the highest dose activity change, negative = inhibition, hits mostly inhibitors. actives 1.2% (n = 390,000). AID 588591, 2011; further: potency means the concentration at half of the fitted maximal effect; on the % scale 0 is the no-effect control and ±100 the full control effect
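Fluorescent replication assay: 50 nM final substrate added after a 15 min room-temperature compound preincubation with 10 nM enzyme. Signal taken at 0 min and again at 10 min.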
Pol beta inh: qHTS Assay for Inhibitors of DNA Polymerase Beta; AID 485314, 2010; Potency, µM (top dose mostly 114 µM), without a hit: at the highest dose activity change, negative = inhibition, usual class: inhibitors; Pol beta primer extension/strand displacement, fluorescence kinetic; actives 1.3% (n = 340,000); P06746; further: potency means the concentration at half of the fitted maximal effect; on the % scale 0 is the no-effect control and ±100 the full control effect
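Values derive from four-parameter Hill fits of normalized kinetic data: reads at 0 and 10 min following addition of 50 nM substrate to 10 nM Pol beta preincubated 15 min with compound.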
An asterisk follows results filed as active; ? = inconclusive; / = no result shown; ! = a repeat was not active; [ ] = another dose, or the depositor's remark. An excerpt weighted towards active compounds, which were near 2.9% of everything screened. Unless noted, the call rests on the fitted dose curve; in most records, active means well fitted inhibition curve with a large enough effect; inconclusive means small, poorly fitted or top-dose-only effect, or another doubt; inactive means no such curve, though single readings can be large or run the other way.

SMILES	Pol iota inh	POLK inh	PI5P4K alpha inh	ALOX12 inh	Pol eta inh	Pol beta inh
O=[N+]([O-])c1ccc(O)c(/C=N/Nc2ncnc3c2cnn3-c2ccccc2)c1	-8.4%	-12.9%	-74.6*	-10.5%	-4.2%	7.6%
COc1ccccc1CNC(=O)C1CCN(S(=O)(=O)c2c(C)noc2/C=C/c2cccs2)CC1	89.1µM*	?	/	-28.4%	0.0%	0.7%
N#C/C(=C\c1ccc(N2CCOCC2)o1)c1nc2ccccc2[nH]1	-12.7%	?	-20.5	119.2%	?	?
O=c1[nH]c(C2CC2)nc2sc3c(c12)CCCC3	16.1%	-5.0%	3.0	5.7%	-24.4%	?
CCCCc1nc(NCCNC(=O)c2ccco2)c(C#N)c2c1CSC(C)(C)C2	?	?	/	-23.0%	89.1µM*	3.9%
Cc1ccc(O)c(C(=O)c2cc(C#N)c(=O)n(-c3c(C)n(C)n(-c4ccccc4)c3=O)c2)c1	-10.5%	-20.9%	/	0.0%	-1.1%	4.9%
CCc1nc(-c2c3n(c(=O)n(Cc4ccc(F)c(F)c4)c2=O)CCCCC3)no1	/	/	/	-8.3%	/	/
C#CCOCCOCCOCCNc1nc(N2CCN(C(=O)[C@H](Cc3ccc(O)cc3)n3cc([C@@H](N)C(C)CC)nn3)CC2)nc(N2CCN(C(=O)[C@H](Cc3cc4ccccc4[nH]3)n3cc([C@@H](N)C(C)CC)nn3)CC2)n1 (some centres undefined)	28.2µM*	-13.4%	?	/	-9.2%	25.1µM*
COc1ccc(CCNc2c3ccccc3nc3ccccc23)cc1OC	?	?	-3.5	-4.3%	?	6.31µM*
O=C(O/N=C1\CCS(=O)(=O)c2sccc21)c1c(F)cccc1F	71.6%	-8.5%	-7.7	0.0%	10.2%	7.3%
COC(=O)C1=C(C(=O)OC)SC(=C(Cl)C(=S)Sc2ccccn2)S1	/	/	/	4.47µM*	/	/
CC1CCCN(Cc2c(O)ccc3c2O/C(=C\c2ccco2)C3=O)C1 (centres undefined)	1.58µM*	35.5µM*	?	-24.8%	44.7µM*	12.6µM*
COc1ccccc1NC(=O)c1cnc2ccccc2n1	/	/	/	-4.7%	/	/
Cc1cc(S(=O)(=O)C(CNC(=O)COc2ccc(Cl)cc2)c2cccs2)ccc1F (centres undefined)	7.8%	-15.5%[60.1 µM]	/	0.0%	-9.1%	4.0%
C/C(=N\NC(=S)NCc1ccccc1)c1ccc(Cl)s1	108.5%	-4.0%	27.3	?	-24.5%	2.7%
COc1ccc(CCNC(=O)c2cc(Nc3ccccc3)nc3ccccc23)cc1OC	79.4µM*	-15.9%[60.1 µM]	/	-15.5%	-7.4%	4.0%
CCn1c(=O)c2c(cc(C)n2C)n(CC(=O)Nc2ccc(F)cc2F)c1=O	/	/	/	5.1%	/	/
Cc1coc2c(C)c3oc(=O)c(CCC(=O)N(C)CC(=O)O)c(C)c3cc12	14.1%	-39.0%	2.9	0.0%	20µM*	79.4µM*
Cc1cc(/C=C2/NC(=O)N(Cc3ccccc3F)C2=O)c(C)n1C	13.2%	3.5%[60.1 µM]	-18.6	-28.6%	-16.0%	-4.9%
Cn1c(=O)c2[nH]c(N=NNc3ccccc3F)nc2n(C)c1=O	25.1µM*	2.8%	?	?	-17.4%	-3.0%
CCn1nc(C(=O)OC(C(=O)NC(N)=O)C(C)C)c2ccccc2c1=O (centres undefined)	/	/	/	59.0%	/	/
Cc1ccc(OCC(=O)NNC(=O)c2cc3ccccc3o2)cc1	-5.7%	-1.9%	1.6	-29.8%	15.4%	?
Cc1nn(C)c(C)c1C(=O)NCc1cccnc1N1CCOCC1	/	/	/	5.0%	/	/
CCCC(=O)Nc1cccc(NC(=O)c2ccc(C)c(C)c2)c1	/	/	/	-42.0%	/	/
O=c1oc(-c2cccnc2)nc2ccccc12	5.9%	7.6%	0.4	3.8%	-16.6%	-5.3%
SMILES	Pol iota inh	POLK inh	PI5P4K alpha inh	ALOX12 inh	Pol eta inh	Pol beta inh
CSc1ccccc1C(=O)Nc1ncn[nH]1	-9.1%	7.9%	?	11.2µM*	-4.6%	1.2%
Cc1ccc(C(=O)Nc2cccc3cnccc23)cc1S(=O)(=O)N1CCCCCC1	/	/	/	3.8%	/	/
O=C1NC(=O)/C(=C\c2ccc(Br)o2)S1	?	25.1µM*	?	?	22.4µM*	17.8µM*
O=C(c1ccc(F)cc1)C1CCN(C(=O)N2CCOCC2)CC1	18.3%	-4.6%	/	0.0%	-10.3%	-3.2%
Cc1ncc(CO)c2c1Oc1nc(-c3ccccc3)nc(SCC(=O)Nc3cccc(O)c3)c1C2	?	-16.9%	?	?	?	3.0%
O=C(Cc1ccccc1)N/N=C/c1cc(Br)cc(Br)c1O	-3.9%	-19.7%	-57.2*	-20.1%	-1.1%	42.8%
Cc1nsc(N)c1C(=O)OCc1csc(-c2ccccc2)n1	/	/	/	25.1µM*	/	/
Cc1ccc2[nH]c(=O)c(CN(CCCO)Cc3nnnn3Cc3ccco3)cc2c1	79.4µM*	?	/	/	/	/
O=C(NCC(c1cccs1)N1CCOCC1)c1cc2ccccc2oc1=O (centres undefined)	3.0%	-7.3%	6.1	17.8µM*!	-2.5%	/
O=c1c2cc(F)ccc2sn1-c1ccccc1Cl	/	/	-84.0*	0.447µM*	0.4%	/
S=C(NC(=NC=C(Cl)Cl)c1ccc(Cl)cc1)Nc1ccc(Cl)cc1	/	/	/	20µM*	/	/
Cc1ccc2nc(/C(C#N)=C/c3ccc(O)c(O)c3)[nH]c2c1	?	?	-69.4*	7.08µM*	?	?
O=C(NCc1ccco1)/C(=C\c1ccco1)NC(=O)c1cccs1	70.6%	-13.1%	-2.9	10.6%	-20.8%	22.4µM*
COc1ccccc1CCC(=O)N1CCN(c2cc(-c3ccc(Cl)cc3)[nH]n2)CC1	/	/	/	36.4%	/	/
CC(=O)Nc1cccc(-c2cc(C)c3cc4c(cc3n2)OCO4)c1	?	-20.4%	-22.5	?	7.5%	39.8µM*
O=C(/C=C/c1ccco1)Oc1ccc(Sc2ccc(OC(=O)/C=C/c3ccco3)cc2)cc1	/	/	/	11.2µM*	/	/
CCCCc1cc(=O)oc2c(C)c(OC(C)C(=O)NCc3ccccn3)ccc12 (centres undefined)	/	/	/	1.8%	/	/
CCOC(=O)C1=C(C)N(C)C(=O)NC1c1cc2c(cc1[N+](=O)[O-])OCO2 (centres undefined)	2.82µM*	?	-2.7	?	-14.1%	17.8µM*
c1coc(-c2nc3cc4ccccc4cc3nc2-c2ccco2)c1	8.91µM*	39.8µM*	/	/	/	/
CN=CC1=C(O)c2ccccc2C1=O	-12.5%	0.8%	/	4.7%	-7.7%	30.0%
CC1(C)[C@@H](O)CC[C@]2(C)C3C(O)C=C4[C@H]5C[C@@](C)(CO)CC[C@]5(C)CC[C@]4(C)[C@]3(C)CC[C@@H]12 (some centres undefined)	29.3%	-9.1%	-61.9*	15.3%	?	-0.1%
